Measurements published in PubChem BioAssay (NCI).
About 83,000 compounds went through this panel and 20% of them were active in at least one assay; those are over-represented in the sample as a whole.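 Growth was measured after 48 h exposure to one concentration of compound in 96-well plates. Values under 10 count as active.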 Active and inactive are the calls of the source.

Test system: A549/ATCC NSCLC
Experiment: NCI-60 one-dose screen, 48 h (100 = growth as untreated, 0 = no growth, -100 = all killed)
Conditions: 10 µM unless noted

| Structure (SMILES) | growth |
| --- | --- |
| O=C(COc1cccc(/C=C2\COc3ccc(Cl)cc3C2=O)c1)c1ccc(Cl)cc1 | 100% (inactive) |
| Cc1cc(Nc2ccc(C)c(Cl)c2)n2nc(C(F)(F)F)nc2n1 | 42.5% (inactive) |
| CN(C)c1ccc(NC(=O)c2ccc(/C=C/C(=O)c3ncc[nH]3)cc2)cc1 | 63.1% (inactive) |
| O=[N+]([O-])c1ccccc1/C=N\NC(=S)N/N=C/c1ccccc1[N+](=O)[O-] | 74.8% (inactive) |
| O=C(Oc1cccnc1)c1ccsc1Nc1ccnc(C(F)(F)F)c1 | 98.2% (inactive) |
| OC(c1cc2cc(Cl)c(Cl)cc2c2cc(C(F)(F)F)ccc12)C1CCCCN1 (stereo unspecified) | -84% (active) |
| COc1ccc(-c2cc(-c3ccc(Nc4ccnc5cc(Cl)ccc45)cc3)nc(N3CCOCC3)n2)cc1 | 12.3% (inactive) |
| C=C1C(=O)O[C@H]2[C@H]1CC/C(COC(=O)NCCc1ccc(OC)c(OC)c1)=C\CC[C@@]1(C)O[C@@H]21 | 86.4% (inactive) |
| O=[N+]([O-])c1ccc2c(c1)Cc1cc(F)ccc1-2 | 88.5% (inactive) |
| CN1CCN(c2nc(NCCCNc3ccnc4cc(Cl)ccc34)c3ccccc3n2)CC1 | 29.2% (inactive) |
| Clc1ccc2c(NCCCCNc3nc(N4CCCCC4)nc4ccccc34)ccnc2c1 | 16.2% (inactive) |
| NC(=NC1C2CC3CC(C2)CC1C3)Nc1ccc(I)cc1 (stereo unspecified) | 26.1% (inactive) |
| CCOc1nc(-c2ccccc2)cc2c(O)c(C(=O)O)[nH]c(=O)c12 | 108% (inactive) |
| COc1ccc(Nc2cc(C)nc(N3CCN(c4ccnc5cc(Cl)ccc45)CC3)n2)cc1 | 26.3% (inactive) |
| Cc1cc(N2CCN(c3ccnc4cc(Cl)ccc34)CC2)nc(N2CCOCC2)n1 | 89.4% (inactive) |
| N#Cc1c(N)n(CCNC(=O)c2ccccc2)c2nc3ccccc3nc12 | 105% (inactive) |
| COc1ccc(CN2c3ccccc3Sc3ccccc32)c(C(F)(F)F)c1 | 33.2% (inactive) |
| CCc1c(Nc2ccccc2C)nc(N)[nH]c1=O | 114% (inactive) |
| CC(=O)c1cc2c(N)c(C(=O)Nc3ccccc3)sc2nc1C | 28.4% (inactive) |

| Structure (SMILES) | growth |
| --- | --- |
| CCCCC/C(C=C(C#N)C#N)=C/c1ccccc1 | 61.6% (inactive) |
| OCCNc1nccc(N2CCN(c3ccnc4cc(Cl)ccc34)CC2)n1 | 80.6% (inactive) |
| Cc1cc(N2CCSCC2)nc(NC2CCCC(Nc3ccnc4cc(Cl)ccc34)C2)n1 (stereo unspecified) | 7.52% (active) |
| COc1ccc(Nc2c3c4c(cccc4[nH]c2=O)C(=O)c2ccccc2-3)cc1 | 20.6% (inactive) |
| O=C1/C(=C/c2ccccc2O)N=C2SCCCN12 | 101% (inactive) |
| COc1cc2c(cc1O)CC[C@@H]1[C@@H]2CC[C@]2(C)[C@@H](OCCCN(C)C)CC[C@@H]12 | -33.7% (active) |
| O=C(Cn1cccc(Nc2ccccc2)c1=O)Nc1ccccc1 | 106% (inactive) |
| Cc1cc(N2CCN(c3ccnc4cc(Cl)ccc34)CC2)nc(NC2CCCCC2)n1 | 34% (inactive) |
| CSc1ccc(SC2c3ccc(C)cc3Oc3nc(N)c(C#N)c(N)c32)cc1 (stereo unspecified) | 0.603% (active) |
| O=c1ccccc(-c2ccc(-c3ccco3)cc2)c1O | 13.3% (inactive) |
| O=C(COc1ccc(/C=C2\CSc3ccccc3C2=O)cc1)Nc1nccs1 | 100% (inactive) |
| CN(C)CCCNc1c2ccccc2nc2ccccc12 | 96.2% (inactive) |
| O=C(Cc1ccc(/C=C/C(=O)c2ncc[nH]2)cc1)Nc1ccccc1 | 57.2% (inactive) |
| CC/C=C\C/C=C\C[C@H]1C/C=C2/C(=O)C=C[C@@H]2C/C=C\CCC(=O)O1 | 2.89% (active) |
| COc1cccc(-c2nc(SCC(=O)Nc3ccc(C(=O)/C=C/c4ccc(OC)c(OC)c4)cc3)[nH]c(=O)c2C#N)c1 | 90.6% (inactive) |
| Cc1cc(N2CCN(C)CC2)nc(NC2CCCC(Nc3ccnc4cc(Cl)ccc34)C2)n1 (stereo unspecified) | 3% (active) |
| Clc1ccc2nc3nc4ccc[nH]c4cc3c2c1 | 79.2% (inactive) |
| COc1ccc2c(c1)C(=O)/C(=C/c1ccccn1)CC2 | 95.2% (inactive) |
| COc1ccc(C2Nc3c(c(C(C)(C)C)nn3-c3ccccc3)C(=O)CS2)cc1 (stereo unspecified) | 89.3% (inactive) |

Test system: 786-0 renal
Experiment: as above
Conditions: 10 µM unless noted

| Structure (SMILES) | growth |
| --- | --- |
| O=C(COc1cccc(/C=C2\COc3ccc(Cl)cc3C2=O)c1)c1ccc(Cl)cc1 | 98% (inactive) |
| Cc1cc(Nc2ccc(C)c(Cl)c2)n2nc(C(F)(F)F)nc2n1 | -46.2% (active) |
| CN(C)c1ccc(NC(=O)c2ccc(/C=C/C(=O)c3ncc[nH]3)cc2)cc1 | 47.1% (inactive) |
| O=[N+]([O-])c1ccccc1/C=N\NC(=S)N/N=C/c1ccccc1[N+](=O)[O-] | 74.9% (inactive) |
| O=C(Oc1cccnc1)c1ccsc1Nc1ccnc(C(F)(F)F)c1 | 108% (inactive) |
| OC(c1cc2cc(Cl)c(Cl)cc2c2cc(C(F)(F)F)ccc12)C1CCCCN1 (stereo unspecified) | -78.1% (active) |
| COc1ccc(-c2cc(-c3ccc(Nc4ccnc5cc(Cl)ccc45)cc3)nc(N3CCOCC3)n2)cc1 | 69.6% (inactive) |
| C=C1C(=O)O[C@H]2[C@H]1CC/C(COC(=O)NCCc1ccc(OC)c(OC)c1)=C\CC[C@@]1(C)O[C@@H]21 | 77.7% (inactive) |
| O=[N+]([O-])c1ccc2c(c1)Cc1cc(F)ccc1-2 | 95.4% (inactive) |
| CN1CCN(c2nc(NCCCNc3ccnc4cc(Cl)ccc34)c3ccccc3n2)CC1 | 74.6% (inactive) |
| Clc1ccc2c(NCCCCNc3nc(N4CCCCC4)nc4ccccc34)ccnc2c1 | -90.3% (active) |
| NC(=NC1C2CC3CC(C2)CC1C3)Nc1ccc(I)cc1 (stereo unspecified) | 61% (inactive) |
| CCOc1nc(-c2ccccc2)cc2c(O)c(C(=O)O)[nH]c(=O)c12 | 111% (inactive) |
| COc1ccc(Nc2cc(C)nc(N3CCN(c4ccnc5cc(Cl)ccc45)CC3)n2)cc1 | 29.1% (inactive) |
| Cc1cc(N2CCN(c3ccnc4cc(Cl)ccc34)CC2)nc(N2CCOCC2)n1 | 97.8% (inactive) |
| N#Cc1c(N)n(CCNC(=O)c2ccccc2)c2nc3ccccc3nc12 | 92% (inactive) |
| COc1ccc(CN2c3ccccc3Sc3ccccc32)c(C(F)(F)F)c1 | 41.9% (inactive) |
| CCc1c(Nc2ccccc2C)nc(N)[nH]c1=O | 109% (inactive) |
| CC(=O)c1cc2c(N)c(C(=O)Nc3ccccc3)sc2nc1C | 77.2% (inactive) |

| Structure (SMILES) | growth |
| --- | --- |
| CCCCC/C(C=C(C#N)C#N)=C/c1ccccc1 | 87% (inactive) |
| OCCNc1nccc(N2CCN(c3ccnc4cc(Cl)ccc34)CC2)n1 | 92.8% (inactive) |
| Cc1cc(N2CCSCC2)nc(NC2CCCC(Nc3ccnc4cc(Cl)ccc34)C2)n1 (stereo unspecified) | -91.6% (active) |
| COc1ccc(Nc2c3c4c(cccc4[nH]c2=O)C(=O)c2ccccc2-3)cc1 | 12.1% (inactive) |
| O=C1/C(=C/c2ccccc2O)N=C2SCCCN12 | 98.8% (inactive) |
| COc1cc2c(cc1O)CC[C@@H]1[C@@H]2CC[C@]2(C)[C@@H](OCCCN(C)C)CC[C@@H]12 | -83.8% (active) |
| O=C(Cn1cccc(Nc2ccccc2)c1=O)Nc1ccccc1 | 106% (inactive) |
| Cc1cc(N2CCN(c3ccnc4cc(Cl)ccc34)CC2)nc(NC2CCCCC2)n1 | 37.9% (inactive) |
| CSc1ccc(SC2c3ccc(C)cc3Oc3nc(N)c(C#N)c(N)c32)cc1 (stereo unspecified) | -96.6% (active) |
| O=c1ccccc(-c2ccc(-c3ccco3)cc2)c1O | 10.6% (inactive) |
| O=C(COc1ccc(/C=C2\CSc3ccccc3C2=O)cc1)Nc1nccs1 | 95.7% (inactive) |
| CN(C)CCCNc1c2ccccc2nc2ccccc12 | 88.6% (inactive) |
| O=C(Cc1ccc(/C=C/C(=O)c2ncc[nH]2)cc1)Nc1ccccc1 | 32.8% (inactive) |
| CC/C=C\C/C=C\C[C@H]1C/C=C2/C(=O)C=C[C@@H]2C/C=C\CCC(=O)O1 | -43.7% (active) |
| COc1cccc(-c2nc(SCC(=O)Nc3ccc(C(=O)/C=C/c4ccc(OC)c(OC)c4)cc3)[nH]c(=O)c2C#N)c1 | 99.4% (inactive) |
| Cc1cc(N2CCN(C)CC2)nc(NC2CCCC(Nc3ccnc4cc(Cl)ccc34)C2)n1 (stereo unspecified) | -60.5% (active) |
| Clc1ccc2nc3nc4ccc[nH]c4cc3c2c1 | 105% (inactive) |
| COc1ccc2c(c1)C(=O)/C(=C/c1ccccn1)CC2 | 100% (inactive) |
| COc1ccc(C2Nc3c(c(C(C)(C)C)nn3-c3ccccc3)C(=O)CS2)cc1 (stereo unspecified) | 113% (inactive) |
